Here are results for 35 compounds from PubChem BioAssay.

The target of one assay is Streptavidin (Streptomyces avidinii) (UniProt P22629). As to the kind of experiment: compounds binding control protein streptavidin – biophysical, small-molecule microarray, 635/667 nm fluorescence, artefact control for SMM compound annotation, primary screen (AID 1147).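 Note: signal reflects streptavidin binding to arrayed compounds as a control protein.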 To be noted: higher = more signal.
Chain of Streptavidin (Streptomyces avidinii) (P22629 whole entry, looked up): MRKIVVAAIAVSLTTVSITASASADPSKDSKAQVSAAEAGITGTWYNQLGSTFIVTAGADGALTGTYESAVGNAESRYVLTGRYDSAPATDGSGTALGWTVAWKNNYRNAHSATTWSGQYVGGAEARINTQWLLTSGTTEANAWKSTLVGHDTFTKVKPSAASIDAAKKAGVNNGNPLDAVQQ
`COc1ccc(C#Cc2ccc3c(c2)[C@]2(C(=O)N3)[C@H](C(=O)N3CCN(c4ncccn4)CC3)[C@H]3C(=O)O[C@H](c4ccccc4)[C@H](c4ccccc4)N3[C@@H]2c2ccc(O)cc2)cc1` returned a composite z-score of 1.04.
Same read-out and setting: as for `Oc1ccc2cc[n+](Cc3cccc(OC(F)(F)F)c3)cc2c1`, the figure is 0.1; as for `O=C1[C@H]2C=C(Br)[C@H](C[C@@H]2OCCOCCO)[C@@]12CO2`, 0.138.
Same read-out and setting: with `CC(c1ccccc1)C(O)C1C=CC2C(=O)N(Cc3ccccc3)C(=O)C2N1n1cnnc1` (stereo unspecified) the figure was 0.705; with `COCCCNC(=O)[C@@]1(C)c2ccccc2C(=O)N(Cc2ccccc2)[C@H]1c1ccc(CO)cc1`, -0.944.
The same measure, in the same setting: as for `NC(=O)NCC#Cc1ccc2c(c1)[C@]1(C(=O)N2)[C@H](c2ccc(O)cc2)N2[C@H](c3ccccc3)[C@H](c3ccccc3)OC(=O)[C@H]2[C@@H]1C(=O)N1CCN(c2ncccn2)CC1`, the figure is 0.0219; as for `C=C[C@H](C)[C@H](OC(=O)Nc1ccc(OC)cc1)c1ccc(O)c2ccccc12`, -0.199.
Compound `COCC1C2CC[C@H]3C(OCc4ccc(F)cc4C(F)(F)F)OC[C@]4(C)[C@H]3C2=C(CN4C(=O)OC(C)(C)C)[C@H](C)C1COC` (stereo partly specified) displayed a composite z-score of 1.2.
On the same count and under the same terms, as for `C=CCN1C(=O)[C@]2(Cc3ccccc31)N=C(c1ccc(OCCCO)cc1)O[C@@H]2c1ccccc1`, the figure is 0.586.
`[N-]=[N+]=NCc1ccccc1[C@@H]1OC(c2ccc(OCCCO)cc2)=N[C@]1(Cc1ccccc1)C(=O)O` registered a composite z-score of 0.728.
Still for that read-out and setting: as for `O=C(NCCN1CCOCC1)[C@@H]1c2ccccc2C(=O)N(Cc2cc(F)cc(C(F)(F)F)c2)[C@H]1c1ccc(CO)cc1`, the figure is -0.78; as for `O=c1cccc(-c2ccccc2)o1`, -0.386.
The compound `O=C1O[C@@H](c2ccccc2)[C@@H](c2ccccc2)N2[C@@H](c3ccc(O)cc3)[C@]3(C(=O)Nc4ccccc43)[C@@H](C(=O)N3CCCCCCC3)[C@H]12` yielded a composite z-score of 2.93.
The compound `Cc1ccccc1/C=C/C=O` returned a composite z-score of -0.943.
In turn, `COc1ccc([Si](C)(C)[C@H]2[C@H](CC(=O)N3Cc4ccccc4C[C@H]3CO)O[C@@]3(C(=O)N(Cc4cccc(I)c4)c4ccccc43)[C@@H]2C)cc1` came in with a composite z-score of 0.795.
As for `C=C(/C(=C/C[C@@H](OC(C)=O)c1ccc(CO)o1)c1cnc2ccccc2c1)C(C)C`, the composite z-score was found to be 0.17.
On the same count and under the same terms, as for `[N-]=[N+]=NCc1ccccc1[C@@H]1OC(c2ccc(OCCCO)cc2)=N[C@]1(Cc1ccccc1N=[N+]=[N-])C(N)=O`, the figure is 2.16; as for `C=CCOC(=O)[C@H]1[C@@H]2C(=O)O[C@@H](c3ccccc3)[C@@H](c3ccccc3)N2[C@@H](c2ccc(OCCOC(=O)[C@H]3C[C@H]4C(=O)N[C@@H](CCCC[N+](C)(C)C)C(=O)N4[C@H]3c3ccc(O)cc3)cc2)[C@]12C(=O)Nc1ccccc12`, -0.22; as for `CC1CC/C=C\[C@H]2OC34C=CCN(Cn5nnc6ccccc65)C(=O)[C@H]3N(CCCO)C(=O)[C@@H]4C2C(=O)O1` (stereo partly specified), -0.958.
Still for that read-out and setting: as for `Cc1cc(C)c(C(O)C2C=CC3C(=O)NC(=O)C3N2Nc2ccccn2)c(C)c1` (stereo unspecified), the figure is 0.545; as for `C=C[C@@H](C)[C@@H](OC(=O)Nc1ccc(OC)cc1)c1ccc(O)c2ccccc12`, 0.0646; as for `[N-]=[N+]=NCc1ccccc1[C@H]1OC(c2ccc(OCCCO)cc2)=N[C@@]1(Cc1ccccc1)C(=O)NCC(O)CO` (stereo partly specified), 0.496.
Still for that read-out and setting: with `C=CC[C@]1(C(=O)O)N=C(c2ccc(OCCCO)cc2)O[C@H]1c1ccccc1CN=[N+]=[N-]` the figure was -0.0336; with `NC(=O)[C@@]1(CCS(=O)(=O)c2ccccc2)N=C(c2ccc(OCCCO)cc2)O[C@H]1c1ccccc1`, 0.856; with `C=C(CCCC)/C(=C/C[C@H](OC(C)=O)c1ccc(CO)o1)c1cc(C(=O)OC)ccc1OC`, 0.772.
`O=C1O[C@@H](c2ccccc2)[C@@H](c2ccccc2)N2[C@@H](c3ccc(O)cc3)[C@]3(C(=O)Nc4ccccc43)[C@@H](C(=O)NC[C@H](O)c3ccccc3)[C@H]12` returned a composite z-score of -0.26.

Test system in a further assay: not listed separately
As to the kind of experiment: probe aInhba binding on compound microarray – biochemical, small-molecule microarray, 635/667 nm fluorescence, primary screen (AID 1148).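 Note: score merges 667nm spot fluorescence with signal-to-noise for antibody binding to printed compounds.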 The following applies: higher = more signal.
As to `O=C1O[C@H](c2ccccc2)[C@H](c2ccccc2)N2[C@H]1[C@@H](C(=O)NC[C@H](O)c1ccccc1)[C@]1(C(=O)Nc3ccc(C#CC4(O)CCCCCC4)cc31)[C@H]2c1ccccc1OCCO`, the composite z-score was determined as 0.214.
In the case of `O=C1OCCC=C[C@H]2OC34C=CCN(c5ccc6ccccc6c5)C(=O)[C@H]3N(CCCCCCO)C(=O)[C@@H]4C12` (stereo partly specified), the composite z-score was -0.179.
Still for that read-out and setting: with `COC(=O)C(CC#Cc1ccc2c(c1)[C@]1(C(=O)N2)[C@H](C(=O)N2CCCCCCC2)[C@H]2C(=O)O[C@H](c3ccccc3)[C@H](c3ccccc3)N2[C@@H]1c1ccccc1OCCO)C(=O)OC` the figure was 2.24; with `[N-]=[N+]=Nc1ccccc1[C@@H]1OC(c2ccc(OCCCO)cc2)=N[C@]1(CCS(=O)(=O)c1ccccc1)C(=O)N1CCCCC1`, 0.453; with `CCOC(=O)C[C@H]1[C@H](OC(=O)c2cc3ccccc3oc2=O)[C@@H](NC(=O)c2ccc3ccccc3c2)c2cc(OCCCO)ccc2N1C(=O)c1ccccc1`, -0.0405.
Take `COCCOC(=O)N1C(=O)[C@@]2(c3cc(C#CCCO)ccc31)[C@H](c1ccc(O)cc1)N1[C@H](c3ccccc3)[C@H](c3ccccc3)OC(=O)[C@H]1[C@@H]2C(=O)N1CCCCCCC1`: the composite z-score was determined as 0.62.
Same read-out and setting: as for `O=[N+]([O-])c1ccc(C[n+]2ccc(CCCO)cc2)o1`, the figure is 0.189; as for `COCCn1c(C(=O)N2CCCC2)cc2c1C[C@H]1CN(C(=O)c3ccccc3)[C@@](Cc3ccc(OC)cc3)(C(=O)OC)[C@@H]21`, 0.739.
Same read-out and setting: with `O=C1c2ccccc2[C@](Cc2ccccc2I)(C(=O)O)[C@H](c2ccc(CO)cc2)N1Cc1ccccc1C(F)(F)F` the figure was -0.024; with `COc1ccc(C#Cc2ccc3c(c2)[C@]2(C(=O)N3)[C@H](C(=O)N3CCN(c4ncccn4)CC3)[C@H]3C(=O)O[C@H](c4ccccc4)[C@H](c4ccccc4)N3[C@@H]2c2ccc(O)cc2)cc1`, 0.13.
In turn, `Oc1ccc2cc[n+](Cc3cccc(OC(F)(F)F)c3)cc2c1` returned a composite z-score of -0.255.
On the same count and under the same terms, with `O=C1[C@H]2C=C(Br)[C@H](C[C@@H]2OCCOCCO)[C@@]12CO2` the figure was -0.118; with `CC(c1ccccc1)C(O)C1C=CC2C(=O)N(Cc3ccccc3)C(=O)C2N1n1cnnc1` (stereo unspecified), -0.145; with `COCCCNC(=O)[C@@]1(C)c2ccccc2C(=O)N(Cc2ccccc2)[C@H]1c1ccc(CO)cc1`, -0.0963.
Same read-out and setting: with `NC(=O)NCC#Cc1ccc2c(c1)[C@]1(C(=O)N2)[C@H](c2ccc(O)cc2)N2[C@H](c3ccccc3)[C@H](c3ccccc3)OC(=O)[C@H]2[C@@H]1C(=O)N1CCN(c2ncccn2)CC1` the figure was 0.181; with `C=C[C@H](C)[C@H](OC(=O)Nc1ccc(OC)cc1)c1ccc(O)c2ccccc12`, -0.128.
Same read-out and setting: as for `COCC1C2CC[C@H]3C(OCc4ccc(F)cc4C(F)(F)F)OC[C@]4(C)[C@H]3C2=C(CN4C(=O)OC(C)(C)C)[C@H](C)C1COC` (stereo partly specified), the figure is 0.385.
The compound `C=CCN1C(=O)[C@]2(Cc3ccccc31)N=C(c1ccc(OCCCO)cc1)O[C@@H]2c1ccccc1` registered a composite z-score of -0.0645.
On the same count and under the same terms, with `[N-]=[N+]=NCc1ccccc1[C@@H]1OC(c2ccc(OCCCO)cc2)=N[C@]1(Cc1ccccc1)C(=O)O` the figure was -0.016; with `O=C(NCCN1CCOCC1)[C@@H]1c2ccccc2C(=O)N(Cc2cc(F)cc(C(F)(F)F)c2)[C@H]1c1ccc(CO)cc1`, 0.422; with `O=c1cccc(-c2ccccc2)o1`, -0.204.
The same measure, in the same setting: as for `O=C1O[C@@H](c2ccccc2)[C@@H](c2ccccc2)N2[C@@H](c3ccc(O)cc3)[C@]3(C(=O)Nc4ccccc43)[C@@H](C(=O)N3CCCCCCC3)[C@H]12`, the figure is 1.98.
Still for that read-out and setting: as for `Cc1ccccc1/C=C/C=O`, the figure is -0.137.
In turn, `COc1ccc([Si](C)(C)[C@H]2[C@H](CC(=O)N3Cc4ccccc4C[C@H]3CO)O[C@@]3(C(=O)N(Cc4cccc(I)c4)c4ccccc43)[C@@H]2C)cc1` registered a composite z-score of -0.0102.
The same measure, in the same setting: with `C=C(/C(=C/C[C@@H](OC(C)=O)c1ccc(CO)o1)c1cnc2ccccc2c1)C(C)C` the figure was -0.0448; with `[N-]=[N+]=NCc1ccccc1[C@@H]1OC(c2ccc(OCCCO)cc2)=N[C@]1(Cc1ccccc1N=[N+]=[N-])C(N)=O`, 0.32.
Same read-out and setting: with `C=CCOC(=O)[C@H]1[C@@H]2C(=O)O[C@@H](c3ccccc3)[C@@H](c3ccccc3)N2[C@@H](c2ccc(OCCOC(=O)[C@H]3C[C@H]4C(=O)N[C@@H](CCCC[N+](C)(C)C)C(=O)N4[C@H]3c3ccc(O)cc3)cc2)[C@]12C(=O)Nc1ccccc12` the figure was -0.258; with `CC1CC/C=C\[C@H]2OC34C=CCN(Cn5nnc6ccccc65)C(=O)[C@H]3N(CCCO)C(=O)[C@@H]4C2C(=O)O1` (stereo partly specified), -0.157.
The same measure, in the same setting: with `Cc1cc(C)c(C(O)C2C=CC3C(=O)NC(=O)C3N2Nc2ccccn2)c(C)c1` (stereo unspecified) the figure was 0.0599; with `C=C[C@@H](C)[C@@H](OC(=O)Nc1ccc(OC)cc1)c1ccc(O)c2ccccc12`, -0.154.
On to `[N-]=[N+]=NCc1ccccc1[C@H]1OC(c2ccc(OCCCO)cc2)=N[C@@]1(Cc1ccccc1)C(=O)NCC(O)CO` (stereo partly specified), for which the composite z-score is 0.296.
Same read-out and setting: as for `C=CC[C@]1(C(=O)O)N=C(c2ccc(OCCCO)cc2)O[C@H]1c1ccccc1CN=[N+]=[N-]`, the figure is -0.108; as for `NC(=O)[C@@]1(CCS(=O)(=O)c2ccccc2)N=C(c2ccc(OCCCO)cc2)O[C@H]1c1ccccc1`, 0.0872; as for `C=C(CCCC)/C(=C/C[C@H](OC(C)=O)c1ccc(CO)o1)c1cc(C(=O)OC)ccc1OC`, 0.0622.
Compound `O=C1O[C@@H](c2ccccc2)[C@@H](c2ccccc2)N2[C@@H](c3ccc(O)cc3)[C@]3(C(=O)Nc4ccccc43)[C@@H](C(=O)NC[C@H](O)c3ccccc3)[C@H]12` returned a composite z-score of -0.176.
